According to PubChem BioAssay:
Activity calls are given as the source filed them. Unless noted, no rule for the calls is given here.

How the values were obtained:
[1] = test system: Wnt5a (protein binding on small-molecule microarray); assay: Wnt5a binders on small-molecule microarray, primary screen, biophysical, 635/667 nm fluorescence (AID 1142); details: 635 nm fluorescence, higher = more signal;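 also: fluorescence read at 667 nm with signal to noise per printed feature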
[2] = cell viability in Huh7 cells, primary screen, cytotoxicity control for HCV replication inhibitor project, CellTiter-Glo luminescence, basal, 48 h (AID 1143); details: Huh7 HCV replicon, higher = more signal, called active from +8 up or from −8 down;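 also: Huh7 hepatoma cells carrying a hepatitis C replication reporter with no stimulus; test concentration not given here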
[3] = P. aeruginosa biofilm formation inhibitors, primary screen, PAO1 strain, BacTiter-Glo luminescence, LB-PBS (AID 1144); details: 12 h, higher = more signal
[4] = CREB reporter modulators without forskolin, primary screen, cell-based, PC12, CRE-LacZ reporter, unstimulated (AID 1145); details: no forskolin, luminescence, 4.5 h, higher = more signal, called active from +8 up or from −8 down
[5] = CREB reporter modulators under forskolin, primary screen, cell-based, PC12, CRE-LacZ reporter, forskolin-stimulated (AID 1146); details: luminescence, 4.5 h, higher = more signal, called active from +8 up or from −8 down;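 also: PC12 cells with 6xCRE LacZ reporter stimulated by forskolin 10 µM; beta-galactosidase reporter signal reflecting CREB driven transcription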
[6] = target: Streptavidin (Streptomyces avidinii) (UniProt P22629); assay: streptavidin binders on small-molecule microarray, primary screen, artefact control for SMM compound annotation, biophysical, 635/667 nm fluorescence (AID 1147); details: streptavidin binding, higher = more signal;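 also: signal reflects streptavidin binding to arrayed compounds as a control protein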
Chain of Streptavidin (Streptomyces avidinii) (P22629 whole entry, looked up): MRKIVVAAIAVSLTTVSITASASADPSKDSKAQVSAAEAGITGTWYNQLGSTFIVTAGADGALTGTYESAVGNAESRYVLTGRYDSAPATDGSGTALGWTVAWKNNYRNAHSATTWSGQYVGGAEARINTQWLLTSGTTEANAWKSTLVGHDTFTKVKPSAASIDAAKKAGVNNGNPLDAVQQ

[7] = small-molecule binders of probe aInhba, primary screen, biochemical, small-molecule microarray, 635/667 nm fluorescence (AID 1148); details: higher = more signal;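 also: score merges 667nm spot fluorescence with signal-to-noise for antibody binding to printed compounds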
Torsin-1A (Homo sapiens) [8] = target: Torsin-1A (Homo sapiens) (UniProt O14656); assay: torsin A binders from cell lysate, primary screen, small-molecule microarray, wild-type, 635/667 nm (AID 1149); details: COS7 hTOR1A-WT lysate, 635 nm fluorescence, higher = more signal
Chain of Torsin-1A (Homo sapiens) (O14656 whole entry, looked up): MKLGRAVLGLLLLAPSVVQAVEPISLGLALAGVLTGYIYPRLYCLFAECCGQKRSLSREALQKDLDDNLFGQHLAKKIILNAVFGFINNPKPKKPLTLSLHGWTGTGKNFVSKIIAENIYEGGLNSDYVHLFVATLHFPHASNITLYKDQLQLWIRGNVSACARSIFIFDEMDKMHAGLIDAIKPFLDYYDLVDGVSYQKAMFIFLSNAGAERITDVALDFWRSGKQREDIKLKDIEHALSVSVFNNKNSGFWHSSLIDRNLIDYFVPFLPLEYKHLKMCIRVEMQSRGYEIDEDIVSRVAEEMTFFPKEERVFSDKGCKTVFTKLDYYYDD

Torsin-1A (Homo sapiens) [9] = target: Torsin-1A (Homo sapiens) (UniProt O14656); assay: small-molecule binders of mutant TOR1A in lysate, primary screen, cell lysate, small-molecule microarray, COS7 lysate, 635/667 nm fluorescence (AID 1150); details: COS7 hTOR1A mutant lysate, 635 nm fluorescence, higher = more signal;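 also: score pools 667 nm emission and signal to noise measuring lysate protein binding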
[10] = test system: Sonic hedgehog protein (Shh); assay: small-molecule binders of Shh protein, primary screen, biochemical, small-molecule microarray, 635/667 nm fluorescence (AID 1151); details: small-molecule microarray binding, 635 nm fluorescence; higher = more signal;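 also: Shh protein binding to compounds spotted on small-molecule microarray slides; score combines spot fluorescence intensity with signal-to-noise across triplicate slides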
[11] = E. coli DRC41 culture turbidity changes, primary screen, E. coli filamentation inducer project, strain DRC41, OD650, 48 h (AID 1152);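 also: E. coli MC1000 strain DRC41 lacking acrAB efflux pump and sulA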; details: E. coli DRC41 (acrAB sulA), higher = more signal, called active from +8 up or from −8 down
[12] = small-molecule binders of probe aLefty1, primary screen, biochemical, small-molecule microarray, 635/667 nm fluorescence (AID 1153); details: higher = more signal;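 also: score merges spot fluorescence with signal-to-noise ratio from the scanned slide images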
[13] = PSAC antagonists in infected red cells, primary screen, cell-based, P. falciparum Indochina, OD700, 1 h (AID 1154); details: P. falciparum Indochina infected RBC osmotic lysis, higher = more signal, called active from +8 up or from −8 down
[14] = PSAC antagonists in infected red cells, primary screen, cell-based, P. falciparum Indochina, OD700, 2 h (AID 1155);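 also: lysis reports solute entry through the parasite surface anion channel PSAC; channel blockers reduce lysis of infected cells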; details: P. falciparum Indochina infected erythrocytes, osmotic lysis OD700; higher = more signal, called active from +8 up or from −8 down
[15] = osmotic lysis modulators in infected erythrocytes, primary screen, PSAC antagonist project, cell-based, P. falciparum Indochina, OD700, 3 h (AID 1156); details: higher = more signal, called active from +8 up or from −8 down
[16] = PSAC antagonists in infected red cells, primary screen, cell-based, P. falciparum Indochina, OD700, 18 h (AID 1157); details: P. falciparum Indochina infected erythrocytes, osmotic lysis OD700, 18 h; higher = more signal, called active from +8 up or from −8 down
[17] = modulators of S6 phosphorylation in cells, primary screen, cell-based, A549, cytoblot, luminescence, serum-stimulated (AID 1158); details: A549 phospho-S6 cytoblot, 5 h, higher = more signal;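 also: serum-stimulated A549 lung adenocarcinoma cells; signal is phosphorylated S6 detected by cytoblot immunostaining with HRP secondary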
[18] = target: NADPH oxidase 2 (Homo sapiens) (UniProt P04839); assay: NOX2-dependent H2O2 signal modulators, primary screen, NOX inhibitor project, cell-based, HEK293-NOX2, PMA-stimulated, Amplex Red fluorescence (AID 1159); details: 45 min, higher = more signal, called active from +8 up or from −8 down; also: test concentration not given here
Chain of NADPH oxidase 2 (Homo sapiens) (P04839 whole entry, looked up): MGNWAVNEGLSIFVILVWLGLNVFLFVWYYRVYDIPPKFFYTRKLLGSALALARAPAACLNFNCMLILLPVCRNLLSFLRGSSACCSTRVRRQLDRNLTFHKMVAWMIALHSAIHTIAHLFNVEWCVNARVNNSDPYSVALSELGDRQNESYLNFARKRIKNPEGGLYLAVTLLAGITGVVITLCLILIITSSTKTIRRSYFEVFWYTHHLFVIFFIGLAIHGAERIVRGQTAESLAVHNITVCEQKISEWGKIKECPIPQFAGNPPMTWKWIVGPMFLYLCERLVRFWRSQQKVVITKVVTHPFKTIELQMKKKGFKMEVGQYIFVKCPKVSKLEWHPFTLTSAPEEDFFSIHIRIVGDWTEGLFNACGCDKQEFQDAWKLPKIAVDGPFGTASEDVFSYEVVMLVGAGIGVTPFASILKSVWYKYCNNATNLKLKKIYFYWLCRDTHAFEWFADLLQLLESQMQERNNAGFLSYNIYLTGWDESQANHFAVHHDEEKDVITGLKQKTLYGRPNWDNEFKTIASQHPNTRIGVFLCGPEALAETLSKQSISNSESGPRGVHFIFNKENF

[19] = target: NADPH oxidase 4 (Homo sapiens) (UniProt Q9NPH5); assay: NOX4-dependent H2O2 signal modulators, primary screen, NOX inhibitor project, cell-based, HEK293-NOX4, tetracycline-induced, Amplex Red fluorescence (AID 1160); details: 45 min, higher = more signal, called active from +8 up or from −8 down
Chain of NADPH oxidase 4 (Homo sapiens) (Q9NPH5 whole entry, looked up): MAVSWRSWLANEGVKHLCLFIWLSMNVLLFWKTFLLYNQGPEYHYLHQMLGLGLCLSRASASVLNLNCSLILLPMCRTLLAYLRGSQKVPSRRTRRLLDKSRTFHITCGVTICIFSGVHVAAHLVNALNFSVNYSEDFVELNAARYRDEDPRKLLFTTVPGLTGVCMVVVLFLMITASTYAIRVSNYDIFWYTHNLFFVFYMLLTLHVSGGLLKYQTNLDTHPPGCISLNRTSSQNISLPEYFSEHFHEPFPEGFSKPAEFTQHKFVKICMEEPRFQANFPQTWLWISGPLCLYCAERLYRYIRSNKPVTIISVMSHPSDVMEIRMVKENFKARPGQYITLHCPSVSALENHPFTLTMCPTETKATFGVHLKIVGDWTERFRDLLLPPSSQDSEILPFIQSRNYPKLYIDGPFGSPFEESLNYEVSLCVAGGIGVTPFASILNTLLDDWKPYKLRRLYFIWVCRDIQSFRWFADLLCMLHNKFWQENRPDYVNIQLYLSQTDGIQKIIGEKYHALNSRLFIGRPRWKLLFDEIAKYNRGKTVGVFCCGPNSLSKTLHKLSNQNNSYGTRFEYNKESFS

[20] = target: NADPH oxidase 5 (Homo sapiens) (UniProt Q96PH1); assay: NOX5-dependent H2O2 signal modulators, primary screen, NOX inhibitor project, cell-based, HEK293-NOX5, Amplex Red fluorescence (AID 1161); details: HEK293-NOX5, ionomycin, 45 min, higher = more signal
Chain of NADPH oxidase 5 (Homo sapiens) (Q96PH1 whole entry, looked up): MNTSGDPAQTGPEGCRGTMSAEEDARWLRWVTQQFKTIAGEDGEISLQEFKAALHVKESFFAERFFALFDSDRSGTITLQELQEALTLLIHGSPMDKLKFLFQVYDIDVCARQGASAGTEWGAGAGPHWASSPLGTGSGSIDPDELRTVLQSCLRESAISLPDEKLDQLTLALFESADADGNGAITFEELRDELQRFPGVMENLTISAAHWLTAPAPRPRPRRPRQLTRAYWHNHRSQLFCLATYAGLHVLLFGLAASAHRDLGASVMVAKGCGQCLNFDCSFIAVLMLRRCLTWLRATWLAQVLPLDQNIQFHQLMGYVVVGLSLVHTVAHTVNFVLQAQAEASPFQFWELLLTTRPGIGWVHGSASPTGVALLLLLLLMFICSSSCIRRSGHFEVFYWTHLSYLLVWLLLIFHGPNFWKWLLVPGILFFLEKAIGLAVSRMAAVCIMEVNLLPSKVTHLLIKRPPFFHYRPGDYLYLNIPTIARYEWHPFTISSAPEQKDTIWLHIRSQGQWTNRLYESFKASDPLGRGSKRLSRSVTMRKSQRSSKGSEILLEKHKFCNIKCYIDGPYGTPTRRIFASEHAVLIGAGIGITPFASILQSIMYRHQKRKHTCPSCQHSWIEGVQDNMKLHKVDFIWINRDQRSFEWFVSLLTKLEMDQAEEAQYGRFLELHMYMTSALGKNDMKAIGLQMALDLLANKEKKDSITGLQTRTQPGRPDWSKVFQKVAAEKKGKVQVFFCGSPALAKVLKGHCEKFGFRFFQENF

Row | Structure (SMILES) | composite z-score [1] | z-score [2] | z-score [3] | z-score [4] | z-score [5] | composite z-score [6] | composite z-score [7] | composite z-score (Torsin-1A (Homo sapiens) [8]) | composite z-score (Torsin-1A (Homo sapiens) [9]) | composite z-score [10] | z-score [11] | composite z-score [12] | z-score [13] | z-score [14] | z-score [15] | z-score [16] | z-score [17] | z-score [18] | z-score [19] | z-score [20]
1 | CC(=O)OC[C@H]1O[C@@H](ON=C(C)CCN2CCCCc3nc(C)c(C)cc32)[C@H](OC(C)=O)[C@@H](OC(C)=O)[C@@H]1OC(C)=O | 0.752 | -2.39 (inactive) | 0.0375 (inactive) | 2.32 (inactive) | -0.494 (inactive) | -0.452 | 0.144 | 0.987 | 1.12 | 1.64 | -0.998 (inactive) | -0.0601 | -0.323 (inactive) | -0.558 (inactive) | 1.16 (inactive) | -1.5 (inactive) | 0.314 | -1.31 (inactive) | -1.24 (inactive) | -2.54
2 | CC(CCN1CCc2nc(-c3ccccc3)c(-c3ccccc3)cc2C1)=NOC(C)CN1CCCc2nc(C)c(C)cc21 (stereo not given) | 0.281 | -1.33 (inactive) | 0.25 (inactive) | 0.894 (inactive) | -0.0977 (inactive) | 0.808 | 0.0785 | 0.373 | 0.432 | 0.667 | -0.115 (inactive) | 0.0956 | 3.04 (inactive) | 0.494 (inactive) | 0.959 (inactive) | 0.268 (inactive) | -0.56 | -5.56 (inactive) | -0.946 (inactive) | -3.15
3 | CCc1cc2c(nc1CC)CCN(CCC(C)=NO[C@@H]1O[C@H](COC(C)=O)[C@@H](OC(C)=O)[C@H](OC(C)=O)[C@H]1OC(C)=O)C2 | 0.503 | -1.9 (inactive) | -1.19 (inactive) | 4.05 (inactive) | -0.26 (inactive) | 0.963 | -0.089 | 0.439 | 0.495 | 1.88 | -1.13 (inactive) | -0.0929 | -0.451 (inactive) | -1.01 (inactive) | 1.42 (inactive) | -1.67 (inactive) | 1.83 | 0.0419 (inactive) | 0.47 (inactive) | 1.03
4 | CCOC(=O)[C@H](CC(C)C)NC(=O)CCC1CC(OC(=O)NCc2ccc3c(c2)OCO3)CC2(CCCC(COC(=O)NCc3ccccc3)O2)O1 (stereo not given in full) | -0.0368 | -0.72 (inactive) | 0.0377 (inactive) | -0.437 (inactive) | -0.256 (inactive) | 0.324 | 0.0712 | 0.288 | 0.245 | 1.84 | -0.729 (inactive) | 0.0004 | 7.67 (inactive) | 0.795 (inactive) | -0.626 (inactive) | 0.297 (inactive) | -0.251 | -0.398 (inactive) | 0.47 (inactive) | 0.202
5 | CCOC(=O)CCN1C(=O)[C@H]2[C@H]3[C@H](O)[C@H](O)CC(=O)[C@@H]3CC[C@H]2C1=O | 0.352 | -0.19 (inactive) | -0.401 (inactive) | 0.527 (inactive) | -0.671 (inactive) | 0.182 | -0.179 | 0.205 | 0.5 | 0.757 | -0.851 (inactive) | -0.407 | 0.781 (inactive) | 0.411 (inactive) | -0.737 (inactive) | 0.305 (inactive) | -0.373 | 0.583 (inactive) | 0.41 (inactive) | -0.0545
6 | C[C@@H]1CC[C@H]2C(=O)O[C@@H](COc3ccc(C(C)(C)C)cc3)CN2[C@H]1c1ccc(Br)cc1 | 0.0114 | -0.0293 (inactive) | 0.0807 (inactive) | 0.345 (inactive) | 0.213 (inactive) | 0.0826 | -0.0523 | 0.159 | -0.0416 | 0.526 | -0.113 (inactive) | -0.103 | 1.25 (inactive) | 0.937 (inactive) | -0.897 (inactive) | 0.588 (inactive) | -0.261 | -0.271 (inactive) | 0.562 (inactive) | 0.257
7 | COC(=O)[C@H](C)NC(=O)CCC1CC(OC(=O)NCc2cccc3ccccc23)CC2(CCCC(COC(=O)NCCC(C)C)O2)O1 (stereo not given in full) | 0.0905 | -0.842 (inactive) | -0.386 (inactive) | -0.522 (inactive) | -0.135 (inactive) | -0.224 | -0.0695 | 0.181 | 0.205 | 0.683 | 0.782 (inactive) | 0.423 | 6.93 (inactive) | 0.663 (inactive) | -0.355 (inactive) | 0.197 (inactive) | -0.463 | 1.74 (inactive) | 0.703 (inactive) | 1.52
8 | C#CCCCON=C1C[C@@H](O)[C@@H](O)[C@@H]2[C@@H]3C(=O)N([C@@H](C)c4ccccc4)C(=O)[C@@H]3CC[C@@H]12 | 0.025 | 0.341 (inactive) | -0.0365 (inactive) | 0.0676 (inactive) | 0.227 (inactive) | 0.214 | -0.239 | -0.281 | -0.434 | 0.0938 | 0.0467 (inactive) | 0.0824 | 0.433 (inactive) | 0.186 (inactive) | -0.195 (inactive) | -0.139 (inactive) | -0.507 | 0.362 (inactive) | 0.574 (inactive) | -0.132
